In test [1] the test system is TRPC4 beta (transient receptor potential cation channel C4), mouse. Put plainly: activators of mouse TRPC4 channel, confirmation, cell-based, Fluo4 calcium, HEK293 TRPC4beta/mu-opioid, duplicates, 10 µM (AID 2426;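 active = fluorescence ratio normalized to control raised more than 50% in primary screen plus both repeat runs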;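 for activation: percent rise of integrated ratio over buffer wells lacking compound which define 0%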). The settings on record: Fluo4 calcium fluorescence, at 10 µM; active compounds read high.
The subject of test [2] is transient receptor potential cation channel C4 beta (TRPC4), mouse. Description: activators of mouse TRPC4 channel, confirmation, cell-based, second round, Fluo4, HEK293 TRPC4beta/mu-opioid, 1 µM (AID 2461). The settings on record: Fluo4 calcium fluorescence, at 1 µM; active compounds read high.
The test system of test [3] is TRPC4 (transient receptor potential cation channel C4 beta), mouse. Put plainly: positive allosteric modulators of mouse TRPC4, confirmation, cell-based, second round, Fluo-4, HEK293 TRPC4beta/mu-opioid, 1 µM (AID 2554;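 active = primary screen hit whose fluorescence ratio, in both repeats, exceeds the weak agonist control mean by 3 SD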). The settings on record: DAMGO EC20, Fluo-4 calcium flux, at 1 µM; active compounds read high. Background: A change in cytosolic calcium serves as a functional read-out for many receptors and channels.

Test [4] concerns TRPC4 beta (transient receptor potential cation channel C4), mouse. Description: positive allosteric modulators of mouse TRPC4, confirmation, cell-based, Fluo-4, HEK293 TRPC4beta/mu-opioid (AID 2555;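 active = primary screen hit whose calcium fluorescence ratio, in both repeats, exceeds the weak agonist control mean by 3 SD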). The settings on record: DAMGO EC20, Fluo-4 calcium flux, at 10 µM; active compounds read high.
Test [5] has as its target Short transient receptor potential channel 4 (Mus musculus) (UniProt Q9QUQ5). Description: inhibitors of mouse TRPC4 channel, confirmation, cell-based, Fluo4, HEK293 TRPC4beta/mu-opioid (AID 2636;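 active = calcium signal cut by more than 3 SD below the full-agonist control yet still positive, in both repeats and the earlier primary screen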). The settings on record: DAMGO, Fluo4 calcium flux, at 10 µM; active compounds read high.
For test [6] the target is unchanged. Description: inhibitors of mouse TRPC4 channel, confirmation, cell-based, second round, Fluo4, HEK293 TRPC4beta/mu-opioid, 1 µM (AID 2637;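 active = calcium signal ratio cut to more than 3 SD under the fully stimulated control mean yet still positive, in both repeats and the primary screen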;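 for inhibition: percent of integrated ratio relative to wells lacking test compound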). The settings on record: Fluo4 calcium flux, DAMGO, at 1 µM; active compounds read high.
The target is the same in test [7]. Put plainly: mouse TRPC4 channel activators, dose response, cell-based, HEK293 TRPC4/mu-opioid, Fluo-4 calcium (AID 434937;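 active = primary screen activator hit with a dose response curve and TRPC4 channel activation at any tested dose; inactive = no activation, no dose response, or not a primary hit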).
Test [8] shares this target. Put plainly: TRPC4 positive allosteric modulators, dose response, cell-based, HEK293 TRPC4/mu-opioid, Fluo-4 calcium, EC20 DAMGO (AID 434941;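 active = earlier screen potentiator hit that boosts the TRPC4 ion channel at some dose, with a dose response; inactive = no potentiation, no dose response, or not a prior hit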;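 note: calcium entry triggered by an EC20 dose of DAMGO at the co-expressed mu-opioid receptor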).
In test [9] the target is Short transient receptor potential channel 6 (Mus musculus) (UniProt Q61143). Description: inhibition of mouse TRPC6 channel, confirmation, selectivity assay for TRPC4 inhibitor project, cell-based, HEK293, membrane potential dye, duplicate (AID 434948;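 active = active in primary screen and both duplicates, each dropping signal beyond three positive-control SD with fluorescence still positive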). As to conditions: HEK293 TRPC6, membrane potential dye fluorescence, at 10 µM, stimulated with maximal-effect acetylcholine; active compounds read high.

Test [10] has the same target. Put plainly: activation of mouse TRPC6 channel, confirmation, selectivity assay for TRPC4 activator project, cell-based, HEK293, membrane potential dye, duplicate (AID 434950;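 active = membrane potential signal rise above negative control mean plus 3 SD in both duplicates, also active in the earlier TRPC4 screen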). The settings on record: HEK293 TRPC6, membrane potential fluorescence, at 10 µM; active compounds read high.
Test [11] shares this target. Description: TRPC6 potentiation by TRPC4 potentiator hits, confirmation, selectivity assay for TRPC4 potentiator project, HEK293 cells, membrane potential dye, duplicate (AID 434952;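 active = compound raising the membrane signal above positive-control mean plus 3 SD in both repeats, and a primary screen hit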). The settings on record: HEK293 TRPC6, membrane potential dye fluorescence, at 10 µM, maximal acetylcholine added after compound; active compounds read high.
For test [12], the target named is Short transient receptor potential channel 4 (Mus musculus) (UniProt Q9QUQ5). Description: calcium flux activators in TRPC4/5HT1a cells, counter-screen for TRPC4 activator project, cell-based, second counter screen, HEK293 TRPC4/5HT1a, Fluo-4 (AID 434977;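 active = calcium signal rise above buffer-control mean plus 5 SD in both duplicates, and also a hit in the primary screen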). As to conditions: Fluo-4 calcium flux, at 10 µM; active compounds read high.
Test [13] is described as follows: calcium flux inhibitors in TRPC4/5HT1a cells, confirmation, counter-screen for TRPC4 inhibitor project, cell-based, second counter screen, HEK293 TRPC4/5HT1a, Fluo-4 (AID 434978;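 active = primary screen active whose calcium signal fell more than 3 SD beyond the full-serotonin control mean in both duplicate plates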;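 for outcome: serotonin given first at submaximal then at maximal dose after compound preincubation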). The settings on record: Fluo-4 calcium flux, at 10 µM, serotonin added to trigger calcium flux; active compounds read high.
Test [14] has as its system TRPC4 (mouse), co-expressed with 5HT1a in HEK293. Description: calcium flux potentiators in TRPC4/5HT1a cells, confirmation, counter-screen for TRPC4 potentiator project, cell-based, second counter screen, HEK293 TRPC4/5HT1a, Fluo-4 (AID 434979;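 active = signal rise over 3 SD above mean of control wells given weak agonist, in both repeats and first screen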). The settings on record: Fluo-4 calcium flux, at 10 µM, serotonin added at its EC20 dose; active compounds read high.
Test [15] in a line: calcium flux activation in mu-opioid HEK293 cells, confirmation, counter-screen for TRPC4 activator project, cell-based, HEK293 mu-opioid receptor line (AID 449723;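 active = hit in primary screen, with calcium signal over 5 SD above buffer well mean in both duplicates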;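 note: counter screen cells carry the mu-opioid receptor alone and lack TRPC4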). As to conditions: Fluo-4 calcium fluorescence, at 10 µM; active compounds read high.
Test [16] in a line: calcium flux enhancement in mu-opioid HEK293 cells, confirmation, counter-screen for TRPC4 allosteric potentiator project, cell-based, HEK293 mu-opioid receptor line (AID 449724;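 active = calcium signal rise more than 3 SD above the low-dose agonist control mean, in both duplicate plates and the primary screen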;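 note: HEK293 cells carrying mu-opioid receptor only with no TRPC4 channel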). As to conditions: Fluo-4 calcium flux, at 10 µM, compound added before EC20 DAMGO stimulus; active compounds read high.

For part of these data: Measured potencies and affinities stand elsewhere. The source made the active and inactive calls.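 Rule for the calls, unless noted: active = primary screen active and over 50% activation in each of two duplicate runs; inactive = the rest.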

As usually defined, the inhibition is the relative decrease from the control value, in per cent.

Chain of Short transient receptor potential channel 6 (Mus musculus) (Q61143 whole entry, looked up): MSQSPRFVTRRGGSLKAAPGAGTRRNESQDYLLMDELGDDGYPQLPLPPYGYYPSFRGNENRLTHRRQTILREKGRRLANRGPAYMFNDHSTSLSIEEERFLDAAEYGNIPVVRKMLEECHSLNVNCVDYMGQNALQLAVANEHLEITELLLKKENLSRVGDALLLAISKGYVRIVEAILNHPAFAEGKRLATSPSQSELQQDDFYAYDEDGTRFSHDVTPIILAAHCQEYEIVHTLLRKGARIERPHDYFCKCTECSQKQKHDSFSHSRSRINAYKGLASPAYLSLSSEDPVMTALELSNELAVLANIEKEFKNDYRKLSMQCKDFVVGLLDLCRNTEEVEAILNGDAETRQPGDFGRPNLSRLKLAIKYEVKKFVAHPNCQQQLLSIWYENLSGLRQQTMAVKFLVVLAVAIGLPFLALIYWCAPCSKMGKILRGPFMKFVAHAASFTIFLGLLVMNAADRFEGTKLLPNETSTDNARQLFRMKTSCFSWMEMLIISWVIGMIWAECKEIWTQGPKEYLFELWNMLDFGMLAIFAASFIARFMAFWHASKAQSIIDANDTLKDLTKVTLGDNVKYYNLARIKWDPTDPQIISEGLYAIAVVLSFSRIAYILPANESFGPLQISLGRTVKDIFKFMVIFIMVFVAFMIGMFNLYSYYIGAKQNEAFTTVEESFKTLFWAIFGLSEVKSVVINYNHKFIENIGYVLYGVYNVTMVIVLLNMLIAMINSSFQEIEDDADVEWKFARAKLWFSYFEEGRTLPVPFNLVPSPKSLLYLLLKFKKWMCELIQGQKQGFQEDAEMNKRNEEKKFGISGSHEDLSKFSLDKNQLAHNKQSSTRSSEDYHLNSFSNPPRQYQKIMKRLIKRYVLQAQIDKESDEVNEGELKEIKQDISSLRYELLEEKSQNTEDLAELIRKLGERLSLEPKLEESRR
Chain of Short transient receptor potential channel 4 (Mus musculus) (Q9QUQ5 whole entry, looked up): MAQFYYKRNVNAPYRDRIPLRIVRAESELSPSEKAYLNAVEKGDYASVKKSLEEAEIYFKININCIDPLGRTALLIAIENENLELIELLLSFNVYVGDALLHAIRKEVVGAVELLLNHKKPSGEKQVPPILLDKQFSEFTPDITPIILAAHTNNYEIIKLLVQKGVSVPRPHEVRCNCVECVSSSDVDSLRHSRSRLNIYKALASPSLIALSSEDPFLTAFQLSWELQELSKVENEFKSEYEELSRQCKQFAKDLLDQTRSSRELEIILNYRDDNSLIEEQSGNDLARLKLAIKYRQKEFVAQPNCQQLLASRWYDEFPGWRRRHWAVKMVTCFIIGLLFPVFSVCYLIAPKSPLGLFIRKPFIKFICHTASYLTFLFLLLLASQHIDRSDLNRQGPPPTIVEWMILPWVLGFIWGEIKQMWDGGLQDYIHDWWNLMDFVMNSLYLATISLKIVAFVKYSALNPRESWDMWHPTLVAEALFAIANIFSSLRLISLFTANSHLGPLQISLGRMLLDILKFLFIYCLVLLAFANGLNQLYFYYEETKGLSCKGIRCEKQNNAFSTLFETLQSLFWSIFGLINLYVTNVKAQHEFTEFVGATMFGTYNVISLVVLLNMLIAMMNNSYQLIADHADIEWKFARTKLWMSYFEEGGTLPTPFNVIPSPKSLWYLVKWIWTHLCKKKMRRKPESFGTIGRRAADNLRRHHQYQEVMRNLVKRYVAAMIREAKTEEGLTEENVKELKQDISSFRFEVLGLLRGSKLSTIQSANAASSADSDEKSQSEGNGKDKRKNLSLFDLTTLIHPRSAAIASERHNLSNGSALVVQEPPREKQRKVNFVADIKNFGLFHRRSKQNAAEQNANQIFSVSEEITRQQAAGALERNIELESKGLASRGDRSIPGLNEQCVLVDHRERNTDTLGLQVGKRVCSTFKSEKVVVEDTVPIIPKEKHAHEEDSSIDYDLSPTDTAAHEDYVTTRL

For the molecule `CCOc1cc(CNCCCN2CCOCC2)cc(Br)c1OCC(=O)Nc1cccc(C(F)(F)F)c1`, the result in test [1], in [2], in test [3], in test [4], in test [7] and in test [8] was inactive. The result in [9], in test [10], in [11], in [12], in test [14] and in [15] was inactive. The result in [16] was inactive. Further, the inhibition in test [5] was 101% (active); in test [6], 40% (active); in test [13], 30.5% (active).

As to `Cc1ccc(S(=O)(=O)Nc2cccc(C(=O)NCC(c3ccco3)N3CCCCC3)c2)cc1F` (stereo not given), the result in [1], in [2], in test [3], in [4], in [7] and in test [8] was inactive. Also, the molecule was classed as inactive in [9], in [10], in [11], in test [12], in test [13] and in test [14]. Besides, the result in [15] and in [16] was inactive. The inhibition is 100% (active) in test [5] and 39% (active) in [6].

In the case of `CC1CCc2c(sc3ncnc(SCC(=O)Nc4ccc(C(=O)O)cc4)c23)C1` (stereo not given), the outcome in test [1], in test [2], in test [3], in test [4], in test [7] and in test [8] was inactive. Besides, the molecule was classed as inactive in test [9], in test [10], in test [11], in test [12], in [13] and in [14]. The outcome in [15] and in [16] was inactive. Besides, the values for the inhibition in test [5] and in test [6] were 88% (active) and 45% (active), respectively.

On to `COc1ccc(/C=C2/SC(=S)N(CCCC(=O)Nc3ccccc3C(=O)O)C2=O)cc1`, for which the outcome in test [1], in test [2], in test [3], in test [4], in [7] and in test [8] was inactive. In addition, the outcome in test [9], in test [10], in test [11], in test [12], in test [14] and in test [15] was inactive. The result in test [16] was inactive. Also, the inhibition in test [5] is 81% (active); in test [6], 48% (active); in test [13] it was 36.7% (active).

On to `CC12CN3CC(C)(CN(C1)C3c1ccc(Cl)cc1Cl)C2O` (stereo not given), for which the activation in test [1] is 66% (active). Besides, the result in test [2], in [3], in test [4], in test [5], in test [7] and in test [8] was inactive. For the same molecule, the result in [9], in test [10], in [11], in test [12], in test [13] and in test [14] was inactive. For the same molecule, the outcome in test [15] and in test [16] was inactive. Moreover, the inhibition in test [6] is 64% (active).

Turning to `O=C(C[N+]1(CC#Cc2ccccc2)CCCCC1)c1ccc(Cl)cc1`, the result in test [1], in test [2], in [3], in test [4], in [6] and in test [7] was inactive. The result in test [8], in test [9], in test [10], in test [11], in test [12] and in [14] was inactive. The outcome in test [15] and in test [16] was inactive. Besides, the inhibition was 86% (active) in [5] and 40.2% (active) in [13].

On to `CCOC(=O)CSc1nc2ccccc2c(=O)n1CC1CCCC1`, for which the result in [1], in test [2], in test [3], in test [4], in [6] and in test [7] was inactive. In addition, the result in test [8], in test [9], in test [10], in test [11], in [12] and in test [14] was inactive. Besides, the outcome in test [15] and in [16] was inactive. In addition, the inhibition in test [5] is 84% (active); in test [13], 18.3% (active).

For the molecule `CCCCNCC1C(Oc2ccc(Cl)cc2)C(=O)N1c1ccccc1C` (stereo not given), the result in [1], in [2], in [3], in test [4], in test [5] and in [6] was inactive. Further, the outcome in test [7], in test [8], in [9], in test [10], in test [11] and in test [12] was inactive. The outcome in test [13], in [14], in test [15] and in [16] was inactive.

In the case of `O=C(CCc1ccccc1)Nc1ccnn1C1CCN(C/C=C/c2ccccc2)CC1`, the result in [1], in test [2], in test [3], in [4], in test [5] and in test [6] was inactive. The result in [7], in [8], in [9], in test [10], in test [11] and in [12] was inactive. The result in [14], in test [15] and in test [16] was inactive. Moreover, the inhibition in test [13] was 17.3% (active).

With `COc1ccc(Sc2nc(-c3ccccc3)ncc2C(=O)O)cc1`, the outcome in [1], in test [2], in test [3], in [4], in [6] and in test [7] was inactive. Also, the result in [8], in test [9], in test [10], in test [11], in [12] and in [14] was inactive. Also, the outcome in test [15] and in test [16] was inactive. Also, the values for the inhibition in [5] and in test [13] were 48% (active) and 45.5% (active), respectively.

Take `CCOc1ccccc1N(C(=O)c1snc(C(N)=O)c1N)C(C(=O)NCc1ccccc1)c1ccc(O)cc1` (stereo not given): the result in test [1], in test [2], in test [3], in [4], in test [6] and in test [7] was inactive. Besides, the result in test [8], in [9], in [10], in [11], in test [12] and in test [14] was inactive. For the same molecule, the outcome in test [15] and in test [16] was inactive. In addition, the inhibition was 79% (active) in test [5] and 41.9% (active) in test [13].

With `COc1ccc(CN2CCN(Cc3ccccc3F)CC2)c(OC)c1`, the outcome in test [1], in test [2], in test [3], in test [4], in test [6] and in test [7] was inactive. Also, the result in test [8], in test [9], in test [10], in test [11], in test [12] and in [14] was inactive. Besides, the result in test [15] and in test [16] was inactive. The inhibition in [5] is 89% (active); in [13], 30.4% (active).

Regarding `C=C(C)Cn1c(SCC)nc2ccccc2c1=O`, the result in [1], in test [2], in test [3], in test [4], in test [6] and in test [7] was inactive. The outcome in [8], in test [9], in test [10], in [11], in test [12] and in [14] was inactive. Besides, the result in [15] and in [16] was inactive. Besides, the inhibition was 96% (active) in [5] and 21.3% (active) in test [13].

`Cc1cc(Br)c(NC(=O)CN(C)CCOc2ccccc2)c(Br)c1`: the result in test [1], in test [2], in [3], in test [4], in test [6] and in test [7] was inactive. Also, the result in test [8], in [9], in [10], in test [11], in [12] and in test [14] was inactive. For the same molecule, the result in test [15] and in test [16] was inactive. Besides, the inhibition in [5] was 81% (active); in test [13], 45.2% (active).

With `OCC1(Cc2ccccc2)CCN(Cc2ccc(C(F)(F)F)cc2)CC1`, the outcome in test [1], in [2], in test [3], in test [4], in test [6] and in [7] was inactive. Further, the outcome in test [8], in test [9], in test [10], in test [11], in [12] and in test [14] was inactive. Also, the outcome in test [15] and in [16] was inactive. Besides, the figures for the inhibition in test [5] and in test [13] were 91% (active) and 23.3% (active), respectively.

For the origin of these results see PubChem BioAssay.
